Reference: the supplement of paper PMC10849652
Targets with a hit are over-represented here; the source holds about 7,900 in all. About 0.6% of all pairs of compound and target were hits.

Columns and labels:
Experiment in all cases: log2 fold change, soluble protein after heating vs DMSO (PISA); higher = thermal stabilisation; K562 cells, 10 uM, 30 min; active = over 0.2 and 3.5 SD of the protein, either way, in both replicates (recomputed)
[1] = compound: COC1=CC=C(C=C1)CN2C=CC3=C2C=C(C=C3)C(=O)NO
In short: (§1)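 K562 cells at 2×10^6 cells/mL were exposed to 10 μM compound for 30 min, then aliquots were heated for 3 min across 48°C-58°C, pooled, and extracted in PBS containing 0.5% NP-40 at 4°C. The supernatant after 21,000xg for 90 min was taken as soluble protein and measured by TMTpro 16plex LC-MS/MS with channel sums equalised. Thermal stability is reported relative to control samples, with values from duplicates. Fold changes are given on a log2 scale.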

filanesib = compound: CON(C)C(=O)N1N=C(c2cc(F)ccc2F)S[C@@]1(CCCN)c1ccccc1 [filanesib]
In short: as §1

zotarolimus = compound: CO[C@H]1C[C@@H]2CC[C@@H](C)[C@@](O)(O2)C(=O)C(=O)N2CCCC[C@H]2C(=O)O[C@H]([C@H](C)C[C@@H]2CC[C@H](n3cnnn3)[C@H](OC)C2)CC(=O)[C@H](C)/C=C(\C)[C@@H](O)[C@@H](OC)C(=O)[C@H](C)C[C@H](C)/C=C/C=C/C=C/1C [zotarolimus]
In short: as §1

idasanutlin = compound: COc1cc(C(=O)O)ccc1NC(=O)[C@@H]1N[C@@H](CC(C)(C)C)[C@](C#N)(c2ccc(Cl)cc2F)[C@H]1c1cccc(Cl)c1F [idasanutlin]
In short: as §1

alisertib = compound: COc1cc(Nc2ncc3c(n2)-c2ccc(Cl)cc2C(c2c(F)cccc2OC)=NC3)ccc1C(=O)O [alisertib]
In short: as §1

[2] = compound: COc1cc2nc(-c3cc(F)ccc3O)nc(N[C@@H]3CNC[C@H]3C(C)(C)O)c2cc1OC
In short: as §1

gefitinib = compound: COc1cc2ncnc(Nc3ccc(F)c(Cl)c3)c2cc1OCCCN1CCOCC1 [gefitinib]
In short: as §1

[3] = compound: COc1cccc2cc(-c3nc([C@H]4CC[C@H](C(=O)O)CC4)n4ncnc(N)c34)[nH]c12
In short: as §1

lapatinib = compound: CS(=O)(=O)CCNCc1ccc(-c2ccc3ncnc(Nc4ccc(OCc5cccc(F)c5)c(Cl)c4)c3c2)o1 [lapatinib]
In short: as §1

pictilisib = compound: CS(=O)(=O)N1CCN(Cc2cc3nc(-c4cccc5[nH]ncc45)nc(N4CCOCC4)c3s2)CC1 [pictilisib]
In short: as §1

[4] = compound: CS(=O)(=O)c1ccc(-c2cnc(N)c(C(=O)Nc3ccccc3)n2)cc1
In short: as §1

crizotinib = compound: C[C@@H](Oc1cc(-c2cnn(C3CCNCC3)c2)cnc1N)c1c(Cl)ccc(F)c1Cl [crizotinib]
In short: as §1

[5] = compound: C[C@@H]1COCCN1C2=NC(=NC(=C2)C3(CC3)S(=O)(=O)C)C4=C5C=CNC5=CC=C4
In short: as §1

[6] = compound: C[C@H](C1=CC=C(C=C1)C(=O)NC2=C3C=CNC3=NC=C2)N
In short: as §1

duvelisib = compound: C[C@H](Nc1ncnc2nc[nH]c12)c1cc2cccc(Cl)c2c(=O)n1-c1ccccc1 [duvelisib]
In short: as §1

gandotinib = compound: Cc1cc(Nc2cc(CN3CCOCC3)c3nc(C)c(Cc4ccc(Cl)cc4F)n3n2)n[nH]1 [gandotinib]
In short: as §1

tozasertib = compound: Cc1cc(Nc2cc(N3CCN(C)CC3)nc(Sc3ccc(NC(=O)C4CC4)cc3)n2)n[nH]1 [tozasertib]
In short: as §1

[7] = compound: Cc1cc(SCc2sc(-c3ccc(C(F)(F)F)cc3)nc2C)ccc1OCC(=O)O
In short: as §1

doramapimod = compound: Cc1ccc(-n2nc(C(C)(C)C)cc2NC(=O)Nc2ccc(OCCN3CCOCC3)c3ccccc23)cc1 [doramapimod]
In short: as §1

ispinesib = compound: Cc1ccc(C(=O)N(CCCN)[C@@H](c2nc3cc(Cl)ccc3c(=O)n2Cc2ccccc2)C(C)C)cc1 [ispinesib]
In short: as §1

Measured: log2 fold change

NFATC2 (UniProt Q13469)
inactive: [1] 0.015 | filanesib 0.161 | zotarolimus -0.084 | idasanutlin 0.058 | alisertib 0.147 | [2] -0.036 | gefitinib 0.031 | [3] -0.152 | lapatinib -0.001 | pictilisib -0.029 | [4] 0 | crizotinib -0.154 | [5] -0.175 | [6] 0 | duvelisib 0.003 | gandotinib 0.048 | tozasertib 0.02 | [7] 0.024 | doramapimod 0.027 | ispinesib -0.18

MPHOSPH10 (UniProt O00566)
inactive: [1] -0.139 | zotarolimus 0.053 | idasanutlin 0.271 | alisertib -0.061 | [2] -0.166 | gefitinib 0.026 | [3] -0.031 | lapatinib 0.174 | pictilisib -0.105 | [4] -0.083 | crizotinib 0.026 | [5] -0.25 | [6] 0.353 | duvelisib -0.047 | gandotinib 0.189 | tozasertib 0.016 | [7] -0.046 | doramapimod 0.049 | ispinesib -0.023
active: filanesib 0.561

MORC3 (UniProt Q14149)
inactive: [1] 0.013 | filanesib -0.04 | zotarolimus 0.015 | idasanutlin 0.021 | alisertib 0.039 | [2] 0.146 | gefitinib -0.082 | [3] 0 | lapatinib -0.058 | pictilisib 0.196 | [4] 0.058 | crizotinib 0.052 | [5] 0.197 | [6] -0.106 | duvelisib 0.106 | gandotinib -0.017 | tozasertib 0.185 | [7] 0.122 | doramapimod -0.067 | ispinesib 0.041

MKNK1 (UniProt Q9BUB5)
Sequence of UniProt Q9BUB5 (Q9BUB5 whole entry, looked up): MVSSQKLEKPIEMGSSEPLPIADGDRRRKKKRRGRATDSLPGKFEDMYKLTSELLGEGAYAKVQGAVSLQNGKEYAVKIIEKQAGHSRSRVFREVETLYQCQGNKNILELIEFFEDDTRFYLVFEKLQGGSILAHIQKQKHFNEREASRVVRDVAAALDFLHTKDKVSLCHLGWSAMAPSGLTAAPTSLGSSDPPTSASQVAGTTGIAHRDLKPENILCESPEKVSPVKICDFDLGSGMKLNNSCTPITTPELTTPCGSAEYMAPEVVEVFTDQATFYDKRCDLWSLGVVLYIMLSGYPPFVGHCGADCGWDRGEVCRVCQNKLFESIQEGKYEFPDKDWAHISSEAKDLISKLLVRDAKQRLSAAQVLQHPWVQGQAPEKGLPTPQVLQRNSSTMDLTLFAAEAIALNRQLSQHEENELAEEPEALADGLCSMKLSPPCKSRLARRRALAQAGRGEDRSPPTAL
active: gefitinib 0.525 | [6] 0.31
inactive: [1] 0.021 | filanesib -0.108 | zotarolimus -0.022 | idasanutlin -0.075 | alisertib 0.008 | [2] -0.021 | [3] -0.073 | lapatinib 0.015 | pictilisib -0.058 | [4] 0.038 | crizotinib -0.082 | [5] -0.039 | duvelisib 0.031 | gandotinib 0.038 | tozasertib 0.085 | [7] 0.057 | doramapimod 0.054 | ispinesib -0.03

OTULIN (UniProt Q96BN8)
Sequence of UniProt Q96BN8 (Q96BN8 whole entry, looked up): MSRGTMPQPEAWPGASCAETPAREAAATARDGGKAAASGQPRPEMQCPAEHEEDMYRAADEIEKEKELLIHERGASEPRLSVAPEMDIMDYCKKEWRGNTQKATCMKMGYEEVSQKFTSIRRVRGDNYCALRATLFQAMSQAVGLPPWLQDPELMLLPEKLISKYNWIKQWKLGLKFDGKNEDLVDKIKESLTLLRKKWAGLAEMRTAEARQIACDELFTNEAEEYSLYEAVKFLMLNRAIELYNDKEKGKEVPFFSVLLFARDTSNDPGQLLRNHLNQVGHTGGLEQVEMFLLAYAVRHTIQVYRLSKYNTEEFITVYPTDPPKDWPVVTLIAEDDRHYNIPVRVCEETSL
inactive: [1] 0.022 | filanesib -0.044 | zotarolimus -0.024 | idasanutlin -0.005 | alisertib 0.086 | [2] 0.014 | gefitinib 0 | [3] -0.045 | lapatinib 0.048 | pictilisib 0.023 | [4] -0.099 | crizotinib -0.079 | [5] 0.04 | [6] 0.036 | duvelisib -0.027 | gandotinib -0.088 | tozasertib 0.098 | [7] 0.073 | doramapimod -0.095 | ispinesib -0.208

NBN (UniProt O60934)
inactive: [1] -0.039 | filanesib -0.007 | zotarolimus 0.039 | idasanutlin -0.053 | alisertib 0.057 | [2] 0.028 | gefitinib 0.03 | [3] -0.019 | lapatinib 0.008 | pictilisib -0.035 | [4] 0.02 | crizotinib 0.009 | [5] 0.038 | [6] -0.063 | duvelisib 0.105 | gandotinib -0.069 | tozasertib 0.028 | [7] 0.116 | doramapimod -0.004 | ispinesib 0.008

NAGPA (UniProt Q9UK23)
Sequence of UniProt Q9UK23 (Q9UK23 whole entry, looked up): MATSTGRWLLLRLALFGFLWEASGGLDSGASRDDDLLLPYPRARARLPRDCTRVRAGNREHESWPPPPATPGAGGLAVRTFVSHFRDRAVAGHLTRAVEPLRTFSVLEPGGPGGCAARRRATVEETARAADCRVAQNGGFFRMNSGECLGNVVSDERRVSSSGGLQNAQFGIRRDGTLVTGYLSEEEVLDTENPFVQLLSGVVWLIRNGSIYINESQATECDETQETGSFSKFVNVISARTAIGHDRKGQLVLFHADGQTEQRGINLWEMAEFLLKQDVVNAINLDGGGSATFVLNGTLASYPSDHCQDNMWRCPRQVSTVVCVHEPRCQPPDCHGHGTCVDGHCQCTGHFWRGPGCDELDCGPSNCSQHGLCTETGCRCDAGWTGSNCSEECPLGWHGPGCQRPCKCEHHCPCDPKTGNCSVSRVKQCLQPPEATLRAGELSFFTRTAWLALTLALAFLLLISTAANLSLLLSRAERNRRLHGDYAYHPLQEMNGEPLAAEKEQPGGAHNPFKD
inactive: [1] -0.025 | filanesib -0.046 | zotarolimus -0.099 | idasanutlin 0.054 | alisertib -0.069 | [2] -0.044 | gefitinib 0.001 | [3] 0.248 | lapatinib 0.139 | pictilisib 0.134 | [4] 0.017 | crizotinib 0.178 | [5] -0.078 | [6] -0.014 | duvelisib 0.067 | gandotinib 0.024 | tozasertib -0.094 | [7] -0.079 | doramapimod 0.072

NGLY1 (UniProt Q96IV0)
Sequence of UniProt Q96IV0 (Q96IV0 whole entry, looked up): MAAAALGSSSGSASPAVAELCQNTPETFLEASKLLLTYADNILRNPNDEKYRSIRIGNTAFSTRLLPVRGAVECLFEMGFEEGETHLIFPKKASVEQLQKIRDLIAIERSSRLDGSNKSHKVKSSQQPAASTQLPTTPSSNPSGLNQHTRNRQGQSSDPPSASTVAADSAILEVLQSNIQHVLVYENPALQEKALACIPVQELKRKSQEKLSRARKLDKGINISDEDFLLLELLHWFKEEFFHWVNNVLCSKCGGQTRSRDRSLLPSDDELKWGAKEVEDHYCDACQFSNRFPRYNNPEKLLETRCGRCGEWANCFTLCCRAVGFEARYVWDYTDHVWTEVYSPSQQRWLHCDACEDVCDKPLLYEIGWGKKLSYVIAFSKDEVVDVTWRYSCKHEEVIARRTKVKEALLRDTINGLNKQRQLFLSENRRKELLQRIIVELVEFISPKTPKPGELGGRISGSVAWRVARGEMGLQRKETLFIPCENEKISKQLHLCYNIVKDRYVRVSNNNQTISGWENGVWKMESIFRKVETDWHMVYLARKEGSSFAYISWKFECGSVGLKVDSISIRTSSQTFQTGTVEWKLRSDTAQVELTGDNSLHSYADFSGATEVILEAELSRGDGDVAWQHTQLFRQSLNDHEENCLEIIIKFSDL
inactive: [1] 0.02 | filanesib 0.043 | zotarolimus -0.012 | idasanutlin 0.112 | alisertib -0.064 | [2] 0.047 | gefitinib 0.076 | [3] -0.128 | lapatinib 0.03 | pictilisib 0.045 | [4] 0.017 | crizotinib -0.079 | [5] -0.01 | [6] 0.093 | duvelisib 0.028 | gandotinib -0.043 | tozasertib 0.048 | [7] 0.032 | doramapimod 0.001 | ispinesib -0.059

NASP (UniProt P49321)
Sequence of UniProt P49321 (P49321 whole entry, looked up): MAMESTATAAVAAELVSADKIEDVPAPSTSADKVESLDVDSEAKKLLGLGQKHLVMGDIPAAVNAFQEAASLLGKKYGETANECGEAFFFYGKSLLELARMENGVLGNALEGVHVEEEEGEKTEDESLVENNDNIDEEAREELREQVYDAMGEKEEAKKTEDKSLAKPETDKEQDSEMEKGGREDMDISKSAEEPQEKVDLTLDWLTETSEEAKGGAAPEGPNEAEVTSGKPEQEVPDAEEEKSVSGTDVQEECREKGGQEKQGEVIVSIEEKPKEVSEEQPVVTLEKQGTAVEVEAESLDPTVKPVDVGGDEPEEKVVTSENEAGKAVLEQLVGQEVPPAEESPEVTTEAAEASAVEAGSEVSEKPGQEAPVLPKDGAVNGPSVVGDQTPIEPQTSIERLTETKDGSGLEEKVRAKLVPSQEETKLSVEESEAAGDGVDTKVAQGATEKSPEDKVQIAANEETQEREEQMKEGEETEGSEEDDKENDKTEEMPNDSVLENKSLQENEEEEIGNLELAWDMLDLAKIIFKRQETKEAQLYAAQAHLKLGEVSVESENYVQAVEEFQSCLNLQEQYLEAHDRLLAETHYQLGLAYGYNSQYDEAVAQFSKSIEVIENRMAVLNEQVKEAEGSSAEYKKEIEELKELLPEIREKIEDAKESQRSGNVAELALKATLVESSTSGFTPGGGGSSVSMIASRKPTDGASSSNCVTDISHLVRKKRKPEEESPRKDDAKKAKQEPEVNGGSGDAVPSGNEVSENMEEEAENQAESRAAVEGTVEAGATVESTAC
inactive: [1] 0.01 | filanesib -0.009 | zotarolimus 0.05 | idasanutlin -0.021 | alisertib -0.03 | [2] 0.029 | gefitinib 0.001 | [3] -0.023 | lapatinib -0.023 | pictilisib 0.007 | [4] 0.005 | crizotinib 0.063 | [5] 0.045 | [6] -0.061 | duvelisib 0.08 | gandotinib -0.066 | tozasertib 0.105 | [7] 0.013 | doramapimod -0.053 | ispinesib 0.06

OPA1 isoform 2 (UniProt O60313)
inactive: [1] -0.01 | filanesib -0.118 | zotarolimus 0.035 | idasanutlin -0.105 | alisertib 0.002 | gefitinib -0.002 | [3] 0.002 | lapatinib 0.024 | pictilisib -0.07 | [4] 0.056 | [5] 0.048 | [6] -0.003 | duvelisib 0.034 | gandotinib -0.063 | tozasertib -0.075 | [7] 0.054 | doramapimod -0.031
active: [2] -0.249 | crizotinib -0.326 | ispinesib -0.337

NUDT21 (UniProt O43809)
Sequence of UniProt O43809 (O43809 whole entry, looked up): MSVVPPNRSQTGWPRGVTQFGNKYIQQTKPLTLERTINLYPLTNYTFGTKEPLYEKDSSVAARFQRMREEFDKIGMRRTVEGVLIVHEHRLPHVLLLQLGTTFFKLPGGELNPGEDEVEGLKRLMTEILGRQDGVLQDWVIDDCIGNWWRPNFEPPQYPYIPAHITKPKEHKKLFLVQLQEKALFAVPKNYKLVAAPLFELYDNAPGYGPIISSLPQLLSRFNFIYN
active: [6] -0.209
inactive: [1] -0.003 | filanesib 0.027 | zotarolimus 0.013 | idasanutlin 0.006 | alisertib -0.077 | [2] 0.102 | gefitinib -0.019 | [3] 0.031 | lapatinib -0.019 | pictilisib 0.017 | [4] -0.054 | crizotinib 0.039 | [5] -0.031 | duvelisib -0.01 | gandotinib -0.059 | tozasertib 0.013 | [7] 0.039 | doramapimod 0.007 | ispinesib 0.116

OXR1 (UniProt Q8N573)
Sequence of UniProt Q8N573 (Q8N573 whole entry, looked up): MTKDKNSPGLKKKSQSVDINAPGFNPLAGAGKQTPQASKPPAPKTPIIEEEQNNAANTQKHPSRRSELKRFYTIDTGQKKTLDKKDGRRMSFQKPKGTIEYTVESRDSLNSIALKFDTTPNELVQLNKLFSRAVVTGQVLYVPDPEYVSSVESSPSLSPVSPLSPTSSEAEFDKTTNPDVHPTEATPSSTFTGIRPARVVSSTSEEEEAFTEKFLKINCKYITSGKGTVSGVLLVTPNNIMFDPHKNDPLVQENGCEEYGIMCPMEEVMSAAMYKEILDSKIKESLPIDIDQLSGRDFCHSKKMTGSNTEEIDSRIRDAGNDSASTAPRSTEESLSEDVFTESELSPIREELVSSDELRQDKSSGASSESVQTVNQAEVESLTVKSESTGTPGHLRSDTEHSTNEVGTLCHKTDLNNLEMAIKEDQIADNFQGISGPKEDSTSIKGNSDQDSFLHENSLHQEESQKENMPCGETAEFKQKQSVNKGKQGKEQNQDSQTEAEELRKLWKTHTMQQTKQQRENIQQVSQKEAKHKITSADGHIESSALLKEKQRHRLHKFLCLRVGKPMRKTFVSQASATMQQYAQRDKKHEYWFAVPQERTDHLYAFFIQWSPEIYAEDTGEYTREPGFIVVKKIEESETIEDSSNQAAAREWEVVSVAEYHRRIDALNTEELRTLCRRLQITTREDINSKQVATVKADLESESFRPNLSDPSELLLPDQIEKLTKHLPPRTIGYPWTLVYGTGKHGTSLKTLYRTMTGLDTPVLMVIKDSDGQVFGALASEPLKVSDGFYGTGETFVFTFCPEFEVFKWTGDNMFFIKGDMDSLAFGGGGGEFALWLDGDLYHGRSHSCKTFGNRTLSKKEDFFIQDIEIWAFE
inactive: [1] -0.018 | filanesib -0.078 | zotarolimus 0.009 | idasanutlin -0.014 | alisertib -0.059 | [2] 0.034 | gefitinib 0.003 | [3] 0.018 | lapatinib 0.011 | pictilisib 0.164 | [4] 0.02 | crizotinib -0.074 | [5] 0.014 | [6] -0.048 | duvelisib 0.063 | gandotinib 0 | tozasertib 0.021 | [7] -0.011 | doramapimod 0.001 | ispinesib -0.095

MRPS22 (UniProt P82650)
inactive: [1] 0.041 | filanesib 0.05 | zotarolimus 0.071 | alisertib 0.015 | [2] 0.019 | gefitinib -0.017 | [3] -0.019 | lapatinib 0.038 | pictilisib -0.03 | [4] -0.014 | crizotinib 0.037 | [5] 0.086 | [6] 0.055 | duvelisib 0.043 | gandotinib 0.008 | tozasertib 0.004 | [7] 0.081 | doramapimod 0.002
active: idasanutlin -0.301 | ispinesib -0.258

NMT1 (UniProt P30419)
inactive: [1] -0.023 | filanesib -0.005 | zotarolimus 0.042 | idasanutlin -0.015 | alisertib -0.056 | [2] -0.009 | gefitinib -0.044 | [3] 0.018 | lapatinib 0.03 | pictilisib 0.029 | [4] 0.085 | crizotinib -0.17 | [5] -0.058 | [6] -0.032 | duvelisib -0.003 | gandotinib 0.066 | tozasertib -0.012 | [7] -0.003 | doramapimod 0 | ispinesib -0.164

NIBAN1 (UniProt Q9BZQ8)
Sequence of UniProt Q9BZQ8 (Q9BZQ8 whole entry, looked up): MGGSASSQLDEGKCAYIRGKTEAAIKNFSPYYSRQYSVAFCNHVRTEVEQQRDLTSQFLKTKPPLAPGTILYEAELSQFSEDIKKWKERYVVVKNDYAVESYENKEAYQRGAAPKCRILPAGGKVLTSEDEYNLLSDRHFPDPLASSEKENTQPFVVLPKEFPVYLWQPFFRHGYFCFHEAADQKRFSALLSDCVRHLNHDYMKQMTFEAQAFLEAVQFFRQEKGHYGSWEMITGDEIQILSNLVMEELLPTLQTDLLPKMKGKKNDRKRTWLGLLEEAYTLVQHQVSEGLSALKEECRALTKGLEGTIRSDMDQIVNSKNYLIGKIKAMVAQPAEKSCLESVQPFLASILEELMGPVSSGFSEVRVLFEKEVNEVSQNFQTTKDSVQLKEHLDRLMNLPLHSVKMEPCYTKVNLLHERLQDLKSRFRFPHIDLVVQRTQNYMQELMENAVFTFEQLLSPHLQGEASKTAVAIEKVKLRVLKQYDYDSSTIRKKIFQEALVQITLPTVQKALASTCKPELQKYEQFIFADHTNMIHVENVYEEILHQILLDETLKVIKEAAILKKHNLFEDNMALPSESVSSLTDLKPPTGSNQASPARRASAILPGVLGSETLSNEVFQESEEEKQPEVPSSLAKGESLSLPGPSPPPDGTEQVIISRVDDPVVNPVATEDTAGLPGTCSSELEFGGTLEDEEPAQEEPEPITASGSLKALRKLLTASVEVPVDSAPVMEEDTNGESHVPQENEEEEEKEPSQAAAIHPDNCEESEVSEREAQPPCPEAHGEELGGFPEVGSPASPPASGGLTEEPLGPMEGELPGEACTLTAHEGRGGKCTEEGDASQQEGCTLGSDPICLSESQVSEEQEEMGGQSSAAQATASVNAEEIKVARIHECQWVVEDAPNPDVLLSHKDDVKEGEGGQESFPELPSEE
inactive: [1] 0.055 | filanesib 0.028 | zotarolimus 0.028 | idasanutlin -0.007 | alisertib -0.052 | [2] -0.043 | gefitinib -0.032 | [3] -0.062 | lapatinib -0.015 | pictilisib 0 | [4] 0.02 | crizotinib -0.296 | [5] 0.014 | [6] 0.097 | duvelisib 0.017 | gandotinib -0.143 | tozasertib -0.003 | [7] 0.116 | doramapimod 0.001 | ispinesib -0.148

NDUFA4 (UniProt O00483)
Sequence of UniProt O00483 (O00483 whole entry, looked up): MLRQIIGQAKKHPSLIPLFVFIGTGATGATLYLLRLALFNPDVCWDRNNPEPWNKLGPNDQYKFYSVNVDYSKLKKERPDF
inactive: [1] -0.022 | filanesib -0.031 | zotarolimus -0.019 | idasanutlin 0.038 | alisertib -0.024 | [2] -0.044 | gefitinib 0.024 | [3] 0.019 | lapatinib 0.048 | pictilisib -0.025 | [4] -0.045 | crizotinib 0.138 | [5] 0.162 | [6] -0.055 | duvelisib 0.142 | gandotinib -0.099 | tozasertib 0.025 | [7] 0.022 | doramapimod 0.034 | ispinesib 0.204
